Source: publication PMC7819943, “Rice protein-binding microarrays: a tool to detect cis-acting elements near promoter regions in rice”
In all, about 35,000 sequences were measured (“fluorescence intensity (a.u.)”: median about 10,000, highest 2% from about 52,000 on). Only a selection was taken, and the highest values are over-represented in it overall.

target: T1, OsWOX13 (Oryza sativa, UniProt Q5QMM3 1-267); assay: protein-binding microarray (RPBM); PBS, 2% BSA, 51.3 ng/ul salmon testes DNA, 50 uM zinc acetate, 200 nM TF, 25 C, 1 h; high values mean tight binding; conditions: protein: recombinant; tags: N-terminal polyhistidine and DsRed monomer fusion (pET32a); label: CyDye5-dUTP incorporated in the synthesized complementary strand; 3' TTTTT single-stranded linker to array surface; dsDNA, one strand shown
T1 sequence: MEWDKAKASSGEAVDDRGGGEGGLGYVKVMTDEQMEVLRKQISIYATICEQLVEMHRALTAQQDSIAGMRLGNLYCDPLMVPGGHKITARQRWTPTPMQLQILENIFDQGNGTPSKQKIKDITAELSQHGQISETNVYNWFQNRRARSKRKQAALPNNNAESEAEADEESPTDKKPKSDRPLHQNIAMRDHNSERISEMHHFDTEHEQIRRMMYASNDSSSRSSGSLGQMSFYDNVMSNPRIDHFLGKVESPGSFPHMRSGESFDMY
Method in brief: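 Per-feature fluorescence intensity (arbitrary units), read on an Axon 4000B scanner, is the binding signal. Transcription factors carrying an N-terminal polyhistidine tag and DsRed fusion were expressed in E. coli BL21-CodonPlus and purified on Ni–NTA. A custom Agilent array, made double-stranded by primer extension with Cy5-dUTP and blocked with 2% BSA, was incubated with 200 nM protein in PBS, 2% BSA, salmon testes DNA and 50 µM zinc acetate at 25 °C for 1 h and then washed.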

Sequence	binding signal
AAGCAATATAATTGTTTCTCTAATTAGGAGTTATACATGTCGGAGTCACCTAGTGCAG	19000 fluorescence intensity (a.u.)
AGTGGCTGCCGAATTAATTGGATCGCGTGCTGCGTGCGTGCGGAGTCACCTAGTGCAG	5740 fluorescence intensity (a.u.)
TCTAATTAATTTGTCATTAGCAAATGTTTATTGTAGCATCCGGAGTCACCTAGTGCAG	58400 fluorescence intensity (a.u.)
TTGAATCAATGACTGATCATTGCCCAGACTGCTATTTTCCCGGAGTCACCTAGTGCAG	7090 fluorescence intensity (a.u.)
AATATTTATGTTAATTATATATAGCTAATTATGATAATAGCGGAGTCACCTAGTGCAG	18800 fluorescence intensity (a.u.)
TATGATTTGTCTACGTTACAAACATAAACCTTTTCTTCTCCGGAGTCACCTAGTGCAG	11400 fluorescence intensity (a.u.)
GTGATTTTGTTAAACTTAGGCTGCTTGTTTCATCAATTGCCGGAGTCACCTAGTGCAG	3740 fluorescence intensity (a.u.)
CTAAATTTGTAATTGTAATGTACTACTTTAATCCTTCGTACGGAGTCACCTAGTGCAG	53100 fluorescence intensity (a.u.)
ATTTTGATTAAATGGTGATCAGCCAAAGCATTTGCCATCCCGGAGTCACCTAGTGCAG	39300 fluorescence intensity (a.u.)
TTGATGTGCAATAATTAACGAGAGAAGAGTTTTCCCATAGCGGAGTCACCTAGTGCAG	10300 fluorescence intensity (a.u.)
TGGTATTTAATTATTTGTTAGAGTCATCATTGGTCTATAACGGAGTCACCTAGTGCAG	8940 fluorescence intensity (a.u.)
TTGATTGGGAGGAAGCCAAGAAGAAGTCAAGAACTGCCCACGGAGTCACCTAGTGCAG	31900 fluorescence intensity (a.u.)
TTCAAATTAAGCTGCTTTAGATTATAATCTGAAGCTGGGCCGGAGTCACCTAGTGCAG	17800 fluorescence intensity (a.u.)
CAAATATATTATAAAATTGCATTTAATAAAACTTATTTGGCGGAGTCACCTAGTGCAG	3450 fluorescence intensity (a.u.)
CTGGATTGATTGGGAGTGTTGGGTTTCGGGCTAGATCTGGCGGAGTCACCTAGTGCAG	65200 fluorescence intensity (a.u.)
CAGTTAATTGAGTTGATGGCCACTCCTCTGCTGCTCGTCGCGGAGTCACCTAGTGCAG	60700 fluorescence intensity (a.u.)
ACAATGATTGGGTCTTAAGATTTTCTTTAATTATTCGACGCGGAGTCACCTAGTGCAG	58300 fluorescence intensity (a.u.)
TTTCAAGAGATTAATTAATTTTCTCAACTTTGCAAGGGCACGGAGTCACCTAGTGCAG	16000 fluorescence intensity (a.u.)
GTCCTATTTGACGCTTTGATTAGACAACGCTTTGTCAATTCGGAGTCACCTAGTGCAG	12900 fluorescence intensity (a.u.)
TGATTTGGCTGATTAGATGCAATTTAGTCCTGCCACTGTGCGGAGTCACCTAGTGCAG	16900 fluorescence intensity (a.u.)
GTAGTGAATGGCTGCCTAATTTTGTGCATTAACCATGGTGCGGAGTCACCTAGTGCAG	5100 fluorescence intensity (a.u.)
AGGAAAATGTGGTGAGTAATTAGGTTATAATTTATTGAGTCGGAGTCACCTAGTGCAG	4100 fluorescence intensity (a.u.)

Sequence	binding signal
TAGTTATATTTGATTATCTTGCGAACCTATATATAATATGCGGAGTCACCTAGTGCAG	5250 fluorescence intensity (a.u.)
ATTTAACTGTATAAACAATTAATAACAAGAATTGTGTATACGGAGTCACCTAGTGCAG	16100 fluorescence intensity (a.u.)
GATAATAGATAATAGATAGATTGAAGATTAGGAAAGGGAACGGAGTCACCTAGTGCAG	54800 fluorescence intensity (a.u.)
ATCGTATCATTGATTTTCACTTAATATGGTGGACCCATCACGGAGTCACCTAGTGCAG	12700 fluorescence intensity (a.u.)
ATAATTATTATGTCTGGTAGGATAGGATTTAGATGGTAAGCGGAGTCACCTAGTGCAG	5670 fluorescence intensity (a.u.)
GAAGATGATGATGATTTAGCATGCAAATGAGCAGTTGACACGGAGTCACCTAGTGCAG	13800 fluorescence intensity (a.u.)
TAGAGAGATTGATATTTCATGTGCTCTAGAGATGGTTGAGCGGAGTCACCTAGTGCAG	28900 fluorescence intensity (a.u.)
TTTCAAATCAAATCCAATCCTCCTCCTCCAGATCTCTCCACGGAGTCACCTAGTGCAG	3410 fluorescence intensity (a.u.)
CTTGTATGTTTGTGGATTGATATATTATATATTGATATATCGGAGTCACCTAGTGCAG	6720 fluorescence intensity (a.u.)
TATCGATCGATTGATTGCTATAGCTAGGTCAAATCGATCGCGGAGTCACCTAGTGCAG	28100 fluorescence intensity (a.u.)
ACAATTAATTTAATTAAATTGAGGTCAGCCATGCATGCAGCGGAGTCACCTAGTGCAG	64800 fluorescence intensity (a.u.)
GTTGATTTAATTATGGTTAACCTCTCACAGTAATCCGGGTCGGAGTCACCTAGTGCAG	64800 fluorescence intensity (a.u.)
ATTTTGGTTTCTGTTATTGACAAAACAACTCACTCATTCCCGGAGTCACCTAGTGCAG	3480 fluorescence intensity (a.u.)
GTTTGATTGATTGATTTCGTGTACCATGCGGACTTCAGATCGGAGTCACCTAGTGCAG	65100 fluorescence intensity (a.u.)
TACACTAATTAATTAAGCATTAATCGTGGGAAGAGTAACGCGGAGTCACCTAGTGCAG	47000 fluorescence intensity (a.u.)
TTTGTGATTAAGCTCTTGGTCTCGTCTCCGCGAGCTCAGCCGGAGTCACCTAGTGCAG	5540 fluorescence intensity (a.u.)
ATAAATTTATAGGTAAAACTTTTATATAGATGTTCTTGGTCGGAGTCACCTAGTGCAG	15300 fluorescence intensity (a.u.)
ACTATGCCAATTAAAATAAATCAATACAATAGGTATGATTCGGAGTCACCTAGTGCAG	9790 fluorescence intensity (a.u.)
AGCCTAATTACGCCATGATTTGACAATGTGGTGCTACAGTCGGAGTCACCTAGTGCAG	58300 fluorescence intensity (a.u.)
TTTCAGTTATTTCCTAATTATATTTCTATATGGACTTAGTCGGAGTCACCTAGTGCAG	9980 fluorescence intensity (a.u.)
AGGCCCAATTACTGATCGAAATTTCGATGATTTCGATCGACGGAGTCACCTAGTGCAG	18500 fluorescence intensity (a.u.)
